# Measured values published in publication PMC5540273 (PLoS ONE, 2017).
# System: PRKD3
# Conditions: concentration: 1 μM, replicates: in singlicate; n = 1
# 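Also: KINOMEscan kinase panel screen.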
row,Compound,%Inh
1,COc1ccc(-n2cnc3c(N)ncnc32)cc1 [SKF-97236],5%
2,FC(F)(F)c1ccc(-c2ncn(CCCN3CCOCC3)c2-c2ccncc2)cc1 [SB-217780],0%
3,CCc1nc(-c2cccc(C)c2)c(-c2ccncc2)s1,9%
4,COC(=O)c1c(-c2ccccc2)c2cc(Br)ccc2c(=O)n1Cc1ccc(NC(=O)CCC(=O)O)cc1,0%
5,Cc1ccc(-c2ccc3c(ccc4sc5c(c43)NC[C@@H](C)N=C5N(C)C)n2)cn1,20%
6,Cc1nnc(-c2ccc(C)c(-c3ccc(C(=O)O)cc3)c2)o1 [GW608005],19%
7,CCCNC(=O)Nc1ccc(Oc2ncnc3ccn(C)c23)cc1,0%
8,Nc1n[nH]c2nnc(-c3ccccc3)c(-c3ccccc3)c12 [GW554060],17%
9,COC(=O)c1c(-c2ccccc2)c2cc(Br)ccc2c(=O)n1Cc1ccc(S(C)(=O)=O)cc1,0%
10,O=c1cc(N2CCOCC2)nc2n(Cc3ccc(F)c(Cl)c3)ccn12 [GSK2297099],12%
11,COc1cc(Nc2nccc(N3CCC(NC(=O)C4COc5ccccc5O4)C3)n2)cc(OC)c1OC (stereo not drawn) [GSK1379761],0%
12,CCCC(=O)Nc1n[nH]c2ncc(-c3cccc4ccccc34)cc12 [SB-642057],0%
13,CCn1c(-c2nonc2N)nc2ccccc21 [SB-693162/GW549034],0%
14,O=C(Nc1n[nH]c2nc(-c3ccccc3)c(Br)cc12)C1CC1 [SB-708998],17%
15,Cn1c(=O)c(F)c(Nc2ccc(I)cc2F)c2c(=O)n(OC[C@H](O)CO)cnc21,0%
16,COc1cc2nccc(Nc3ccc(OCc4ccc(NC(C)=O)cc4)cc3)c2cc1OC.Cl [GW440135],2%
17,Cl.c1ccc(Cn2cnc3cc(Nc4ncnc5ccccc45)ccc32)cc1 [GW272142],0%
18,Nc1ncnc2c1ncn2-c1cccc2ccccc12 [SKF-97184],0%

row,Compound,%Inh
1,O=C(NCCNc1ccnc(Nc2ccc(F)cc2)n1)Nc1ccc2c(c1)OCO2 [GSK1379882],0%
2,O=C(Nc1n[nH]c2cc(-c3ccccc3F)ccc12)C1CC1 [SB-733371],0%
3,COc1ccc(-c2coc3ccc(-c4nnc(SCc5cccc(C#N)c5)o4)cc23)cc1,0%
4,Cc1nc(N(C)[C@H]2CN(C(=O)CC#N)CC[C@H]2C)c2cc[nH]c2n1,66%
5,Cc1cccc(-c2nc(Nc3ccc4c(cnn4C)c3)c3ccccc3n2)n1 [GW876731],90.2%
6,Cl.NS(=O)(=O)c1cccc(Nc2cc(-c3ccc(F)cc3)n[nH]2)c1 [GW824645],0%
7,COc1ccc(-c2cc3c(C)nc(N)nc3n([C@H]3CC[C@H](OCCO)CC3)c2=O)cn1,9%
8,COc1ccc(-c2cc3c(C)nc(N)nc3n([C@H]3CC[C@H](O)CC3)c2=O)cn1,0%
9,CN(C)c1cc(-c2ccc3c(N)n[nH]c3c2)nc(N)n1 [GSK2219329],0%
10,O=C1NC(=O)C(c2ccccc2)=C1Nc1cccc(O)c1 [SB-390534],0%
11,Fc1cccc(CSc2nnc(-c3ccc4c(c3)CCO4)o2)c1,0%
12,COc1cc2ncn(-c3cc(OCCCc4ccccc4)c(C(N)=O)s3)c2cc1OC [GSK205189],0%
13,COc1cc(Nc2ccnc3ccc(C(F)(F)F)cc23)cc(OC)c1OC [GW577382],0%
14,COc1cccc(-n2cnc3c(N)ncnc32)c1 [SKF-97416],0%
15,COc1cccc(C2=C(Nc3cccc(C(=O)O)c3)C(=O)NC2=O)c1 [SB-390770],0%
16,Nc1nc(N)c2nc(-c3ccccc3)[nH]c2n1 [SKF-12778],0%
17,CCC(=O)c1c(-c2ccccc2)c2cc(Cl)ccc2c(=O)n1Cc1cc(S(C)(=O)=O)n(CC(F)F)n1,0%
18,CCS(=O)(=O)c1ccc(OC)c(Nc2ncc(-c3ccc(F)cc3)o2)c1.Cl [GW591947],0%

# System: PRKG1
# Conditions: concentration: 1 μM, replicates: in singlicate; n = 1
row,Compound,%Inh
1,COc1ccc(-n2cnc3c(N)ncnc32)cc1 [SKF-97236],14%
2,FC(F)(F)c1ccc(-c2ncn(CCCN3CCOCC3)c2-c2ccncc2)cc1 [SB-217780],29%
3,CCc1nc(-c2cccc(C)c2)c(-c2ccncc2)s1,0%
4,COC(=O)c1c(-c2ccccc2)c2cc(Br)ccc2c(=O)n1Cc1ccc(NC(=O)CCC(=O)O)cc1,0%
5,Cc1ccc(-c2ccc3c(ccc4sc5c(c43)NC[C@@H](C)N=C5N(C)C)n2)cn1,0%
6,Cc1nnc(-c2ccc(C)c(-c3ccc(C(=O)O)cc3)c2)o1 [GW608005],0%
7,CCCNC(=O)Nc1ccc(Oc2ncnc3ccn(C)c23)cc1,0%
8,Nc1n[nH]c2nnc(-c3ccccc3)c(-c3ccccc3)c12 [GW554060],0%
9,COC(=O)c1c(-c2ccccc2)c2cc(Br)ccc2c(=O)n1Cc1ccc(S(C)(=O)=O)cc1,0%
10,O=c1cc(N2CCOCC2)nc2n(Cc3ccc(F)c(Cl)c3)ccn12 [GSK2297099],0%
11,COc1cc(Nc2nccc(N3CCC(NC(=O)C4COc5ccccc5O4)C3)n2)cc(OC)c1OC (stereo not drawn) [GSK1379761],0%
12,CCCC(=O)Nc1n[nH]c2ncc(-c3cccc4ccccc34)cc12 [SB-642057],7%
13,CCn1c(-c2nonc2N)nc2ccccc21 [SB-693162/GW549034],0%
14,O=C(Nc1n[nH]c2nc(-c3ccccc3)c(Br)cc12)C1CC1 [SB-708998],14%
15,Cn1c(=O)c(F)c(Nc2ccc(I)cc2F)c2c(=O)n(OC[C@H](O)CO)cnc21,8%
16,COc1cc2nccc(Nc3ccc(OCc4ccc(NC(C)=O)cc4)cc3)c2cc1OC.Cl [GW440135],10%
17,Cl.c1ccc(Cn2cnc3cc(Nc4ncnc5ccccc45)ccc32)cc1 [GW272142],0%
18,Nc1ncnc2c1ncn2-c1cccc2ccccc12 [SKF-97184],0%

row,Compound,%Inh
1,O=C(NCCNc1ccnc(Nc2ccc(F)cc2)n1)Nc1ccc2c(c1)OCO2 [GSK1379882],0%
2,O=C(Nc1n[nH]c2cc(-c3ccccc3F)ccc12)C1CC1 [SB-733371],0%
3,COc1ccc(-c2coc3ccc(-c4nnc(SCc5cccc(C#N)c5)o4)cc23)cc1,0%
4,Cc1nc(N(C)[C@H]2CN(C(=O)CC#N)CC[C@H]2C)c2cc[nH]c2n1,2%
5,Cc1cccc(-c2nc(Nc3ccc4c(cnn4C)c3)c3ccccc3n2)n1 [GW876731],9%
6,Cl.NS(=O)(=O)c1cccc(Nc2cc(-c3ccc(F)cc3)n[nH]2)c1 [GW824645],0%
7,COc1ccc(-c2cc3c(C)nc(N)nc3n([C@H]3CC[C@H](OCCO)CC3)c2=O)cn1,0%
8,COc1ccc(-c2cc3c(C)nc(N)nc3n([C@H]3CC[C@H](O)CC3)c2=O)cn1,0%
9,CN(C)c1cc(-c2ccc3c(N)n[nH]c3c2)nc(N)n1 [GSK2219329],1%
10,O=C1NC(=O)C(c2ccccc2)=C1Nc1cccc(O)c1 [SB-390534],8%
11,Fc1cccc(CSc2nnc(-c3ccc4c(c3)CCO4)o2)c1,0%
12,COc1cc2ncn(-c3cc(OCCCc4ccccc4)c(C(N)=O)s3)c2cc1OC [GSK205189],0%
13,COc1cc(Nc2ccnc3ccc(C(F)(F)F)cc23)cc(OC)c1OC [GW577382],3%
14,COc1cccc(-n2cnc3c(N)ncnc32)c1 [SKF-97416],19%
15,COc1cccc(C2=C(Nc3cccc(C(=O)O)c3)C(=O)NC2=O)c1 [SB-390770],0%
16,Nc1nc(N)c2nc(-c3ccccc3)[nH]c2n1 [SKF-12778],12%
17,CCC(=O)c1c(-c2ccccc2)c2cc(Cl)ccc2c(=O)n1Cc1cc(S(C)(=O)=O)n(CC(F)F)n1,0%
18,CCS(=O)(=O)c1ccc(OC)c(Nc2ncc(-c3ccc(F)cc3)o2)c1.Cl [GW591947],45%
